Hits are enriched below; roughly 2.7% of the tested compounds scored in any of these assays.
GLP-1R inv ag = qHTS of GLP-1 Receptor Inverse Agonists (Inhibition Mode); Glucagon-like peptide 1 receptor (Homo sapiens), P43220; Potency, µM (top dose mostly 38.3 µM), without a hit: at the highest dose activity change, negative = inhibition, actives largely listed as inhibitors; actives 1.6% (n = 410,000); AID 624417, 2012; HEK293 GLP-1R CRE-luciferase, luminescence, 24 h; GLP-1R form is constitutively active; also: % is scaled to controls: 0 for no effect and ±100 for the full control effect; nearly all actives have a fitted effect of over 55% in size
Target sequence (P43220 whole entry, looked up): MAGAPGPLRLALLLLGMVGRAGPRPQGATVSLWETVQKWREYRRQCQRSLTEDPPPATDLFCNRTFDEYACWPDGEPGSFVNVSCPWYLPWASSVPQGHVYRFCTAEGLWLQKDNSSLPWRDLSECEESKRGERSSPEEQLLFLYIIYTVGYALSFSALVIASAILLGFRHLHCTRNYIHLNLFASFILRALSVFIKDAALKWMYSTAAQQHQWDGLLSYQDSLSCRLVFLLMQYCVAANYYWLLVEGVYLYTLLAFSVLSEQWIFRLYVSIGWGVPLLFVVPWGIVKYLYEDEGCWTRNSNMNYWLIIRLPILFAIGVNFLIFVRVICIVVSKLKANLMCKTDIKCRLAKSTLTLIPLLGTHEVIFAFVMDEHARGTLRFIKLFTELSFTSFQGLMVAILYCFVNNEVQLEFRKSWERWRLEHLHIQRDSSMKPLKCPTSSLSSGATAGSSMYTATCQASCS
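GLP-1R inverse agonism mode: basal reporter luminescence in engineered HEK293 cells measured after one day of compound exposure at 37 deg C, with a 12 min room-temperature detection step.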
HEK293 tox = qHTS of GLP-1 Receptor Inverse Agonists: Cytotox Screen; HEK293 cAMP-luciferase reporter cells, luminescence, 24 h; Potency, µM (doses to about 38.3 µM), inactives show at the top dose activity change, negative = inhibition, usual class: inhibitors; actives 0.13% (n = 410,000); AID 624418, 2012;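 also: loss of luciferase light is scored as toxicity; % is scaled to controls: 0 for no effect and ±100 for the full control effect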
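To flag toxic compounds, the library was rerun on cells for 24 hr at 37 deg C and 5% CO2. Viability-linked luminescence was captured 12 min after adding luciferase detection reagent.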
a7 integrin act = qHTS for Activators of Integrin-Mediated Alleviation for Muscular Dystrophy; alpha7betagal myoblasts, beta-gal FDG fluorescence, 48 h; Potency, µM (highest dose often 38.3 µM), without a hit: at the highest dose activation, actives largely listed as activators; actives 0.064% (n = 350,000); AID 624291, 2012;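 also: 100% = response of the positive control SU9516; nearly all actives have a fitted effect of over 60% in size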
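alpha7betagal+/- myoblasts (passage 13, 250/well) treated 48 h at 37C with compounds at 1:260 dilution of DMSO stock. Lysed, then beta-galactosidase activity read as FDG fluorescence (ex 480/em 540) after 30 min, with pre-read for autofluorescence.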
GLP1R ag = qHTS of GLP-1 Receptor Agonists; actives 0.007% (n = 380,000); HEK293 GLP-1R CRE-luciferase, luminescence, 4-6 h; cells express a hypersensitive GLP-1R form; AID 624172, 2012; Glucagon-like peptide 1 receptor (Homo sapiens), P43220; Potency, µM (series often up to 45.6 µM), without a hit: at the top dose activation, usual class: activators; also: % of control where 0% means no effect
BRCA1 expr act = qHTS Assay to Identify Small Molecule Activators of BRCA1 Expression; actives 1.1% (n = 380,000); Potency, µM (top dose mostly 46.1 µM), for inactives: at the highest dose activation, hits mostly activators; MCF7-BRCA1-FFLuc reporter, luminescence, 48 h; response scale: scaled: vehicle 0%, 10 µM genistein 100%; also: nearly all actives have a fitted effect of over 80% in size
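Luminescence from a BRCA1-driven firefly luciferase in MCF7 cells was read after 48 h compound exposure at 37 C. Data normalized against DMSO and a 10microM genistein activation control, then curve-fitted across the titration.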
An asterisk follows results filed as active; ? = inconclusive; . = no result given. Calls follow the shape of the dose curve; as a rule, active = well fitted curve in the direction sought with a large enough effect; inconclusive = small, poorly fitted or top-dose-only effect, or another doubt; inactive = no such curve, though single readings can be large; an effect the other way counts as inactive or inconclusive. Potency is read from the fitted curve at half-maximal effect.

SMILES	GLP-1R inv ag	HEK293 tox	a7 integrin act	GLP1R ag	BRCA1 expr act
CCCCNC(=O)c1ccc2c(c1)NC(=O)C(CS(=O)(=O)Cc1cccc(C)c1)N2 (stereo not given)	8%	-3%	.	.	.
COc1ccc(CN2CCN(C(=O)CC(C)C)CC2)cc1Br	-1%	4%	-3%	5%	-8%
CCOC(=O)c1cnc(SCc2ccccc2)nc1N	?	-11%	4%	9%	2.2µM*
Cc1ccc(C)n1-n1cnc2sc(-c3ccccc3)cc2c1=O	-2%	3%	-22%	-1%	-1%
Cc1ccc(C(=O)Nc2nnc(S(=O)(=O)N3CCc4ccccc43)s2)cc1	6%	0%	.	.	.
Cc1nc(-c2ccccc2)sc1C(=O)O	13%	11%	0%	5%	95%
COc1ccc2ccccc2c1CNC(C)c1ccccc1 (stereo not given)	?	?	-75%	-3%	-21%
Cc1cccc(C(=O)OCC(=O)c2c(N)n(CC(C)C)c(=O)n(C)c2=O)c1O	10µM*	-14%	-43%	-2%	-33%
CCN(CC)c1ccc(C(=O)N2CCc3c([nH]c4ccccc34)C2c2ccc(F)cc2)cc1 (stereo not given)	1%	4%	.	.	.
O=C(Oc1cccccc1=O)c1ccccc1	10µM*	?	0%	-3%	-38%
COc1ccccc1OCC(=O)/C=C1/N(C)c2ccccc2C1(C)C	10µM*	3%	-57%	9%	-38%
COc1ccc(N2CCN(C(=O)c3oc4ccccc4c3NC(=O)Cc3cccc(OC)c3)CC2)cc1	8.9µM*	-13%	-13%	3%	-27%
Clc1ccc(-c2nc(Cc3ccccc3)no2)cc1	48%	29%	0%	8%	?
CCc1cccc(NC(=O)Nc2cccs2)c1	?	-22%	-15%	-18%	11µM*
O=C(CCc1ccccc1)c1nnc(-c2ccccc2)o1	-17%	4%	10µM*	14%	58%
CC(Oc1ccc(F)cc1)C(=O)Nc1sc2c(c1C(=O)NCc1cccnc1)CCCC2 (stereo not given)	10µM*	-24%	13%	1%	-71%
CC(=O)Nc1ccc(S(=O)(=O)Nc2cccc(-c3ccc(N4CCCCCC4)nn3)c2)cc1	16%	-11%	.	.	.
O=C(NCCn1cc(SCc2ccc(C(F)(F)F)cc2)c2ccccc21)c1ccccc1F	?	-11%	.	-13%	-4%
C=CCn1c(N)c(C(=O)NCCC2=CCCCC2)sc1=S	-6%	10%	-7%	25%	13µM*
c1csc(-c2nc(N3CCCCC3)no2)c1	?	-3%	12%	14%	6.3µM*
O=C(COc1ccccc1C(=O)Nc1ccccc1)NC1CCCCC1	.	.	.	.	0%
C[C@]12CCC(=O)C=C1CC[C@@H]1[C@H]2[C@@H](O)C[C@@]2(C)[C@H]1CC[C@]2(O)C(=O)CO	.	.	.	-2%	.
O=C(Cc1ccc(NC(=O)N2CCCCc3ccccc32)cc1)Nc1ccccc1Br	3.2µM*	-16%	.	.	-2%
O=c1[nH]c(=O)n(C(c2ccccc2)(c2ccccc2)c2ccccc2)cc1N(CCO)CCO	10µM*	7%	13%	-1%	-20%
COc1ccccc1NC(=O)N(Cc1ccco1)Cc1cc2c(C)ccc(C)c2[nH]c1=O	-26%	5%	?	-11%	17%

From PubChem BioAssay
